Columns and labels:
Assay in all cases: log2 ratio of Biotin-Ahx-Ub-VS probe labelling (fragment/DMSO); higher = less target engagement (more negative = stronger competition), active = hit call of the paper (q ≤ 0.05, log2 ratio ≤ -1)
Settings in all cases: compound concentration: 200 uM; treatment time: 3 h
USP42 = molecular target: T1, USP42 (UniProt Q9H9J4)
T1 sequence (whole entry): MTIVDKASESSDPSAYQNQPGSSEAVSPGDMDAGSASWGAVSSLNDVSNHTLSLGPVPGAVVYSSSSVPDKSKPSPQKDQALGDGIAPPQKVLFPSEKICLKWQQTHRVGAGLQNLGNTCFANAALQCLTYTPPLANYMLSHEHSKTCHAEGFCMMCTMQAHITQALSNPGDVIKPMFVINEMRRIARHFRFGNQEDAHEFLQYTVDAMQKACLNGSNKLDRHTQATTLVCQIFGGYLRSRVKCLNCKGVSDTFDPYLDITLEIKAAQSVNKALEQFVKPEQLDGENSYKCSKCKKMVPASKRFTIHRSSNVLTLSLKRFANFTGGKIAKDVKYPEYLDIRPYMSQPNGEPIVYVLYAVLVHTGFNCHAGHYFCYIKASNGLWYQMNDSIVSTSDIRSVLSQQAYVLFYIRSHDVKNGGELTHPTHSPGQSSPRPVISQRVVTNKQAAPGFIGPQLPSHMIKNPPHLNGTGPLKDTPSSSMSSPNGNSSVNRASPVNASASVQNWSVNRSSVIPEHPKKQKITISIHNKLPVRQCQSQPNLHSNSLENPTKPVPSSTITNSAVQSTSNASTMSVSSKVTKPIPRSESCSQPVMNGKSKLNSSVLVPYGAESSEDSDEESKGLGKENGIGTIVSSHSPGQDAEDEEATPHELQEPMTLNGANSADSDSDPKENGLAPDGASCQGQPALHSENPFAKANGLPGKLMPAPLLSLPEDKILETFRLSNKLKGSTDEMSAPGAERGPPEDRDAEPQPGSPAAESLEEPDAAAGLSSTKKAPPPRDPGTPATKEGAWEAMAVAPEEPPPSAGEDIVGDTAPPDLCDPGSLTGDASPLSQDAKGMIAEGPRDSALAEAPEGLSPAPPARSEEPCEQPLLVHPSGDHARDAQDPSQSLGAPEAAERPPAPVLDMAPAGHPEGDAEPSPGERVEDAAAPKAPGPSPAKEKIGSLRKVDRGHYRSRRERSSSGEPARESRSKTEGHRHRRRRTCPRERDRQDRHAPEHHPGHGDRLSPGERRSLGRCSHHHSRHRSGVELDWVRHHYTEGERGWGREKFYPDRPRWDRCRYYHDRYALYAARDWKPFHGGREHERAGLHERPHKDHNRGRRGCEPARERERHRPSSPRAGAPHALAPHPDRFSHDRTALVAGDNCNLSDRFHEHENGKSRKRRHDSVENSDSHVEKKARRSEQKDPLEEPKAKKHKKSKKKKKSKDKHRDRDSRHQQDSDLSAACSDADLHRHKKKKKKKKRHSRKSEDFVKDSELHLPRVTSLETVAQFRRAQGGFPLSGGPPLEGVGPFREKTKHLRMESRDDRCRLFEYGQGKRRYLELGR
In short: (§1)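 HEK293T lysate (495 µg per sample, in Tris/CHAPS/IGEPAL buffer with protease inhibitors) was treated in triplicate with fragment at 200 µM or with DMSO for 3 h. It was then treated with Biotin-Ahx-Ub-VS (0.5 µM final) for 1 h. Labelled DUBs were NeutrAvidin-enriched, digested with LysC and trypsin, and run by diaPASEF LC-MS/MS. Spectronaut label-free quantities were global-median-normalised. Values are average log2 ratios fragment/DMSO by unpaired t-test, using proteins with ≥2 unique peptides.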

USP46 = USP46 (UniProt P62068)
In short: as §1

USP47 = molecular target: T2, USP47 (UniProt Q96K76)
T2 sequence (whole entry): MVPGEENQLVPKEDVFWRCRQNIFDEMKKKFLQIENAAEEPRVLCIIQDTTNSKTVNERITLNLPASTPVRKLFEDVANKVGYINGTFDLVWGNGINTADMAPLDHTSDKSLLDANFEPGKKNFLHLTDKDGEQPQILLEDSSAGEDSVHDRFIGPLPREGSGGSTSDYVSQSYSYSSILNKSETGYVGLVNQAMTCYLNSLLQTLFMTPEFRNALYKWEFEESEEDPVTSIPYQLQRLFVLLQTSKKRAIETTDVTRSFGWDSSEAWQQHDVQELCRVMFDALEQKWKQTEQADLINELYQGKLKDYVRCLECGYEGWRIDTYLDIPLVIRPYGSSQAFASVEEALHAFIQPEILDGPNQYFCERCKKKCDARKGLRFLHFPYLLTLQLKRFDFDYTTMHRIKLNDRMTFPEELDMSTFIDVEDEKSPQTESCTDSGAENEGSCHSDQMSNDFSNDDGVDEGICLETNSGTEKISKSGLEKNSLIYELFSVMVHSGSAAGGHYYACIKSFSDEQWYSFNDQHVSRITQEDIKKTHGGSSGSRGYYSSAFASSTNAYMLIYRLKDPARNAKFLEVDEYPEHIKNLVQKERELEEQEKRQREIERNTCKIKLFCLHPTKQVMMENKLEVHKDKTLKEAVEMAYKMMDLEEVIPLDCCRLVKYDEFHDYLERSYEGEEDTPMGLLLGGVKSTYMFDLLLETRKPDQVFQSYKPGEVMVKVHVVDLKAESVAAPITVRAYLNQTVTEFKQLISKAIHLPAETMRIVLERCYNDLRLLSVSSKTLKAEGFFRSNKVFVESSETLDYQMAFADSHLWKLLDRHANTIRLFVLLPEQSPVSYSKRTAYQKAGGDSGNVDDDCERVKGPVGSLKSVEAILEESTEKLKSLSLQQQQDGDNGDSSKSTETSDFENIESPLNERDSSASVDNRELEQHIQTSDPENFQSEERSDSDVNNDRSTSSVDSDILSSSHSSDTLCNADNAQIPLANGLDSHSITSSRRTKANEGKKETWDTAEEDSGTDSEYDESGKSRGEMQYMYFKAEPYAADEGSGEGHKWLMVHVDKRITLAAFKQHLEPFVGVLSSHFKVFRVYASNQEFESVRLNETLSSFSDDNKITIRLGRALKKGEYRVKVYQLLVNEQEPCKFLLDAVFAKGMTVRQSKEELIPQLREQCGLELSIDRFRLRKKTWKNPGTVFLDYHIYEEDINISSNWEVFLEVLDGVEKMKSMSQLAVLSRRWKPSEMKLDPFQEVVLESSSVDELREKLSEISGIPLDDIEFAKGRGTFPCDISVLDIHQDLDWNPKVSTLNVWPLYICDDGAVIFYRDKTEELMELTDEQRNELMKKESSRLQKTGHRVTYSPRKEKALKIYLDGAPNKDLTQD
In short: as §1

USP48 = molecular target: T3, USP48 (UniProt Q86UV5)
T3 sequence (whole entry): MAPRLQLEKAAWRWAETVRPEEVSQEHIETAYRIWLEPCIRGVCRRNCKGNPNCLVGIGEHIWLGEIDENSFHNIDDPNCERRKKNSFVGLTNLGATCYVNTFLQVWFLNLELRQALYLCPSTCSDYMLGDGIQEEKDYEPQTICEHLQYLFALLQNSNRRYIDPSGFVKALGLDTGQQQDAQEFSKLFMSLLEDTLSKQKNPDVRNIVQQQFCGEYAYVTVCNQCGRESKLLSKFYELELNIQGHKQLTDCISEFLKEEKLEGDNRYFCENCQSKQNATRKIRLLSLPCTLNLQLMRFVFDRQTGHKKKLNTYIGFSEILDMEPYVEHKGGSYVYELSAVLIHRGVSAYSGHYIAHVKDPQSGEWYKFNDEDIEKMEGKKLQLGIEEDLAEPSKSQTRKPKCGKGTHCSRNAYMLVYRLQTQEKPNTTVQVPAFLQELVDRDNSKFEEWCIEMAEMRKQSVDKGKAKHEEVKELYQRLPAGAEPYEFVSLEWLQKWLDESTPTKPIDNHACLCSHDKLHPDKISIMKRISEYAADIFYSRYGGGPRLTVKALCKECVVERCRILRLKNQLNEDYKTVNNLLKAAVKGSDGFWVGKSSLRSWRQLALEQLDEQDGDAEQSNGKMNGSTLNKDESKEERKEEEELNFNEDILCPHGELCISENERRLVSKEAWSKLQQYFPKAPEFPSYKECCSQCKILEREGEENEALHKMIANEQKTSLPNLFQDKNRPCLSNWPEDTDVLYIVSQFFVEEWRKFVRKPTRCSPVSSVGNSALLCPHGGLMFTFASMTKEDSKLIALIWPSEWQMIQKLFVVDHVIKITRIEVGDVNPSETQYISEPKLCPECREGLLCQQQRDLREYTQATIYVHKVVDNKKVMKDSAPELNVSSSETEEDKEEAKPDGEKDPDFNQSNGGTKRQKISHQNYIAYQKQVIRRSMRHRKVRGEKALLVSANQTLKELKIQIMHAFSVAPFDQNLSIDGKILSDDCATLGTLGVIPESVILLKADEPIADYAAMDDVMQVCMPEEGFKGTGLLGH
In short: as §1

USP5 = molecular target: T4, USP5 (UniProt P45974)
T4 sequence (whole entry): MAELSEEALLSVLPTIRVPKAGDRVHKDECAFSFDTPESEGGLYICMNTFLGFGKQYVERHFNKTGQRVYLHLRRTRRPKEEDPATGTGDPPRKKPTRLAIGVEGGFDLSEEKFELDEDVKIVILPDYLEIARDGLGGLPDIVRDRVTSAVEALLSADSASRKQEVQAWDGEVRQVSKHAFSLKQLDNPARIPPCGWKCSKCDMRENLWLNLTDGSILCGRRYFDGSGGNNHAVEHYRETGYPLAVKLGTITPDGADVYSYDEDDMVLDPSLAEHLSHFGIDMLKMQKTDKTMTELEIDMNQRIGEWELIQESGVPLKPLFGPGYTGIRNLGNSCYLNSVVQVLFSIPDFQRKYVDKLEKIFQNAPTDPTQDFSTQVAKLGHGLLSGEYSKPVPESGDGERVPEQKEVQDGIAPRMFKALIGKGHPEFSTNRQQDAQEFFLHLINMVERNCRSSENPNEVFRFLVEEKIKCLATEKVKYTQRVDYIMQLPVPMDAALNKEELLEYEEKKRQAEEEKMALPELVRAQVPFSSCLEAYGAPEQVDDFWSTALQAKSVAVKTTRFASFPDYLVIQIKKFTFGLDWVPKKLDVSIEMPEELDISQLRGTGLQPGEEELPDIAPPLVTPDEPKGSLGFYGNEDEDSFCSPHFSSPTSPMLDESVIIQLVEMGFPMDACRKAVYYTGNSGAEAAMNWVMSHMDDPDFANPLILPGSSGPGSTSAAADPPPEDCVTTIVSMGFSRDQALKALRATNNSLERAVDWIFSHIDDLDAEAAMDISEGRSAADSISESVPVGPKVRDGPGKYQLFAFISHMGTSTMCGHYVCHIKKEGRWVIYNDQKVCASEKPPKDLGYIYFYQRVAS
In short: as §1

USP54 = USP54 (UniProt Q70EL1)
In short: as §1

USP7 = USP7 (UniProt Q93009)
In short: as §1

USP8 = molecular target: T5, USP8 (UniProt P40818)
T5 sequence (whole entry): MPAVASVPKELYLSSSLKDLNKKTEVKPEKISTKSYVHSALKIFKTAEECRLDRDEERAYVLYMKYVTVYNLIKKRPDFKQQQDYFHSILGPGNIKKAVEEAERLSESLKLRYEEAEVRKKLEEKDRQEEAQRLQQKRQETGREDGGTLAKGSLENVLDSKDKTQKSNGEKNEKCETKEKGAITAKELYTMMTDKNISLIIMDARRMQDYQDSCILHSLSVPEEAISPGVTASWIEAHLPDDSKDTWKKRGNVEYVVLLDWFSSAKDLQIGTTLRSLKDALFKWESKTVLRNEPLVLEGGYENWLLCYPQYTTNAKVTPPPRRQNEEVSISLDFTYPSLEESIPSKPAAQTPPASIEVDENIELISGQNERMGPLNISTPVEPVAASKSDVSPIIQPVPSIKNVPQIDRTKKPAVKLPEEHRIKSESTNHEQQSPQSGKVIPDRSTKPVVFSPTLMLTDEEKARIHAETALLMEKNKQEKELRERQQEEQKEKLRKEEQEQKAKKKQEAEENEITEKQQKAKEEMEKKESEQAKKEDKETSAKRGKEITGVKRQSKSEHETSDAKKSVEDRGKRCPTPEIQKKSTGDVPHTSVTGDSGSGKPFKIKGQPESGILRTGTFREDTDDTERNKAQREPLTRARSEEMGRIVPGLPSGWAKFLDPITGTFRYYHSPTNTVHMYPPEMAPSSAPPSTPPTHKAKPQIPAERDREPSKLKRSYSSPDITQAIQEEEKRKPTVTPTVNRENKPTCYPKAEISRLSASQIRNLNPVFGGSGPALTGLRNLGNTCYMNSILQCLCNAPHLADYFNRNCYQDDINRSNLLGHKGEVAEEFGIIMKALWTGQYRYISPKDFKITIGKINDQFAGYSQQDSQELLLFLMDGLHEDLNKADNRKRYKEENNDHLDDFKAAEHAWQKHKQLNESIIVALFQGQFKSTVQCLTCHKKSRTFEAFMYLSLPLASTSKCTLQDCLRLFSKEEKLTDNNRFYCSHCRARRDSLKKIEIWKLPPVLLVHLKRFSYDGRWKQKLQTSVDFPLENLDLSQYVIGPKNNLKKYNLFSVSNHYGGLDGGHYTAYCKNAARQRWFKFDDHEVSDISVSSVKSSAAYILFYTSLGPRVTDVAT
In short: as §1

Measured: log2 ratio of Biotin-Ahx-Ub-VS probe labelling

USP54, sequence (Q70EL1 whole entry): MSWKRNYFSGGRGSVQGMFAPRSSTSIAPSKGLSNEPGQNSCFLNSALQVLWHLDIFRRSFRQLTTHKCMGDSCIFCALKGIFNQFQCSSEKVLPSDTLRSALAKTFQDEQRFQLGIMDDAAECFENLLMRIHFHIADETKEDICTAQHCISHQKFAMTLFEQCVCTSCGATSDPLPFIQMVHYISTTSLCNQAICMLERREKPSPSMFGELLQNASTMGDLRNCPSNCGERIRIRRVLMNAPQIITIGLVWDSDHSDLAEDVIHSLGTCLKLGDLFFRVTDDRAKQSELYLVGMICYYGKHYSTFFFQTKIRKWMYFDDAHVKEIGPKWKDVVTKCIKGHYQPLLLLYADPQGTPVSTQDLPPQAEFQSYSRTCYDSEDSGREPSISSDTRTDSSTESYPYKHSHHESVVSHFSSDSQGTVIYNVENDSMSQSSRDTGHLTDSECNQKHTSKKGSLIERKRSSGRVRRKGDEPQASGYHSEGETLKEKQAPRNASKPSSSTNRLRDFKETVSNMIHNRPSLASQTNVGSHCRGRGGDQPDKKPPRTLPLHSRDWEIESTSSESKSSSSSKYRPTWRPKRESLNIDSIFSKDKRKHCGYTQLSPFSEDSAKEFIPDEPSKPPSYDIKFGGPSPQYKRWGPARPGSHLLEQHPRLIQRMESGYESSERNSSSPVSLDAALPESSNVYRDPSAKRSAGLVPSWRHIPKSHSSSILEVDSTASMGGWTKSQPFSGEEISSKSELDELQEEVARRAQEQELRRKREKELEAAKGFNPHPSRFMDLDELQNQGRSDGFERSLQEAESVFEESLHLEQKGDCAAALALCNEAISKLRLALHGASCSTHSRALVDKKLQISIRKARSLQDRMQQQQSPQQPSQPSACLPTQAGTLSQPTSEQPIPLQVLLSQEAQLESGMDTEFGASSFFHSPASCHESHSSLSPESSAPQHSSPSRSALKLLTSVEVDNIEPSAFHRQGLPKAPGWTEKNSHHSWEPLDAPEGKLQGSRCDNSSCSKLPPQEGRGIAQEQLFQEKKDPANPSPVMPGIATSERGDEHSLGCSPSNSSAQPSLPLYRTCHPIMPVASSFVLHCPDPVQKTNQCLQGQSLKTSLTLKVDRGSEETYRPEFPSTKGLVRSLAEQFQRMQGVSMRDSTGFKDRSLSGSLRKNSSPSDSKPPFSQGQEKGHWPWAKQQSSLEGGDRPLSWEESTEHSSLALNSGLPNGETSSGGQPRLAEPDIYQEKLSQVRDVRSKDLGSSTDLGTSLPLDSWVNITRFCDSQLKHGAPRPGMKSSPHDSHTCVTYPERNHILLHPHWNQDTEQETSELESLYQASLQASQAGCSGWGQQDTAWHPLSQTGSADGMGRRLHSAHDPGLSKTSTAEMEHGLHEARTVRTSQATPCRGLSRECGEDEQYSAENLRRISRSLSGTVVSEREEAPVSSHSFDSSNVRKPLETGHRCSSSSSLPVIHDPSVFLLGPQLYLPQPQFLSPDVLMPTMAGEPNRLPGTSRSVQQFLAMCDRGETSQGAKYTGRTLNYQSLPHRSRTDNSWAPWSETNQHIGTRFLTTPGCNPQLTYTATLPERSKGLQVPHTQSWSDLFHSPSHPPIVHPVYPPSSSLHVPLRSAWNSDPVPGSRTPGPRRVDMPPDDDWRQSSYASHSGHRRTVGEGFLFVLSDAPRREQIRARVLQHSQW
USP7, sequence (Q93009 whole entry, looked up): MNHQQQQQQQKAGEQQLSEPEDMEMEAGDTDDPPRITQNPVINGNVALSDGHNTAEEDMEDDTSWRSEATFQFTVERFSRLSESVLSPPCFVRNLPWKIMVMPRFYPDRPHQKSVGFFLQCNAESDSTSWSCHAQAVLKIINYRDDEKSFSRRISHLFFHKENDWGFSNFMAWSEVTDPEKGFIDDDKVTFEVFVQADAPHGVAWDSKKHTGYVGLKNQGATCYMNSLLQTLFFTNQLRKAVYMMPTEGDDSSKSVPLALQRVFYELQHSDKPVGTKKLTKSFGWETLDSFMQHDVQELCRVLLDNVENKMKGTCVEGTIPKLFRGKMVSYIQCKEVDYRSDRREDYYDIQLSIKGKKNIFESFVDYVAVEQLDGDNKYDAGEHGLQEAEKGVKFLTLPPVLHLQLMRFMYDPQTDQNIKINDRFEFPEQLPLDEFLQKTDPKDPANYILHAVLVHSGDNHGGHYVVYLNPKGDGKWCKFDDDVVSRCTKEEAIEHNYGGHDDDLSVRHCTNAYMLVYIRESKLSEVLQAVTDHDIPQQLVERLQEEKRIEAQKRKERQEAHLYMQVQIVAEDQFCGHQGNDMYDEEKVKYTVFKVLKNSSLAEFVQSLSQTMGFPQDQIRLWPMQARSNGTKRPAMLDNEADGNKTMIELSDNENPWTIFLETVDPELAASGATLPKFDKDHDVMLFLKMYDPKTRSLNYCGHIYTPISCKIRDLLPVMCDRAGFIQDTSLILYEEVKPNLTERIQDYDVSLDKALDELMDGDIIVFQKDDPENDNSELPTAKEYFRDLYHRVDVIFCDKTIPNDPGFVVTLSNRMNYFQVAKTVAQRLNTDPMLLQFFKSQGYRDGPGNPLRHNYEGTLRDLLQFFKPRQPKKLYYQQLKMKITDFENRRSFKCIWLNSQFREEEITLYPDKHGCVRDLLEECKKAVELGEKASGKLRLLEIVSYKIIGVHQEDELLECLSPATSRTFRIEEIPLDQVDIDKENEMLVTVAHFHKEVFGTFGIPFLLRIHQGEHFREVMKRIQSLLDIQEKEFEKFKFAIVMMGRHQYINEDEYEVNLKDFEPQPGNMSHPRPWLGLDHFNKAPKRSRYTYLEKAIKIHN
USP46, sequence (P62068 whole entry): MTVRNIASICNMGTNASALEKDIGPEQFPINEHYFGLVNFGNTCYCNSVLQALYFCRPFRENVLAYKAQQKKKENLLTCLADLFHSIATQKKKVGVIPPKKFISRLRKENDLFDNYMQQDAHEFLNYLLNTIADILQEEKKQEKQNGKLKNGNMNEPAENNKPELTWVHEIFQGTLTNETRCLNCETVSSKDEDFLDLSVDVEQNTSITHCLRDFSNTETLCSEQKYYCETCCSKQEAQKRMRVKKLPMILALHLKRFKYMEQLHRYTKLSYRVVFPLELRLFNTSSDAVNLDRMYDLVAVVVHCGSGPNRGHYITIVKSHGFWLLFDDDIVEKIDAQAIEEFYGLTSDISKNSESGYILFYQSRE

Cl.O=C(CCl)N1CCC(Cc2nccs2)C1 (stereo not drawn)
inactive: USP42 0.34 | USP46 0.105 | USP47 -0.538 | USP48 -0.286 | USP5 0.225 | USP54 0.476 | USP7 -0.334 | USP8 -0.208

— the supplement of paper PMC11732987, “Enantioselective OTUD7B fragment discovery through chemoproteomics screening and high-throughput optimisation” (Communications Chemistry, 2025)
